HDAC3 inh: blocks human histone deacetylase 3. recombinant HDAC3, fluorogenic peptide/trypsin coupled, fluorescence. inhibition, % at 8.3 µM. actives 0.15% (n = 320,000). AID 2718; in the data active means inhibition above about 26%, passing the limit was not always enough
NALP1 inh: inhibitors of NALP1 inflammasome in yeast | AID 2071 | S. cerevisiae NALP1/ASC/caspase-1 growth, X-gal OD620, 72 h | inhibition, % at 10 µM | actives 0.61% (n = 280,000); in the data active means inhibition mostly above about 24%, no sharp cut-off; inactive means mostly below about 32%
JMJD2C inh: blocks human GASC-1 demethylase activity; actives 0.069% (n = 330,000); inhibition, % at 2.35 µM; GST-JMJD2C(1-420) H3K9me3 demethylation, DELFIA europium; AID 2099; Q9H3R0;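 active means more than half of a compound's replicate wells show inhibition beyond 50%, single wells judged on their own value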;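 further: signal counts dimethyl H3K9 product captured on neutravidin plate; 0% = median of DMSO wells and 100% = 0.3 times that DMSO median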
Target sequence (Q9H3R0 1-420 limits assumed): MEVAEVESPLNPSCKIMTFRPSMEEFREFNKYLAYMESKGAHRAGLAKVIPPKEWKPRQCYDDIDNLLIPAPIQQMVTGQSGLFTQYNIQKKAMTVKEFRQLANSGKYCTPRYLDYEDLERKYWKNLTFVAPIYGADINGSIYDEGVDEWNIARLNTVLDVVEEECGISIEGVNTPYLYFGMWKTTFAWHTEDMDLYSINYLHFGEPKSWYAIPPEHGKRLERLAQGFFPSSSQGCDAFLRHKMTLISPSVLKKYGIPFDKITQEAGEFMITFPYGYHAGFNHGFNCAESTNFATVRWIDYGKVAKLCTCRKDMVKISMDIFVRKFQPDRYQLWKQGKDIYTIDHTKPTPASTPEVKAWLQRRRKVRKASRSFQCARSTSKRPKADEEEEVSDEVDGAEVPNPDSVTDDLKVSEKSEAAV
NALP3 yeast inh: blocks the NALP3 inflammasome reconstituted in yeast; actives 0.39% (n = 330,000); AID 2825; Yeast reconstituted NLRP3/ASC/caspase-1, beta-gal luminescence, 24 h; inhibition, % at 10 µM;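 active means inhibition of 50% or more; inactive means inhibition below 50%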;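 further: plate controls were induced DMSO wells for no effect and uninduced yeast grown without galactose for full effect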
Efflux pump mplx: antifungal efflux pump inhibition, Nile Red retention | inhibition, % at 10 µM | actives 0.44% (n = 330,000) | S. cerevisiae Candida pump triplex;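 active means plate passing quality check with inhibition over a set limit, or well fluorescence over plate mean plus 4 SD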;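 further: Nile Red retained in pooled yeast measured as flow cytometry median fluorescence; 0% = buffer negative control and 100% = Enniatin B positive control; higher means more Nile Red kept so more efflux inhibition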
PolyA inhibitor: blocks polyadenylation in yeast reporter cells. activity score, % at 12 µM. AID 1875. actives 0.02% (n = 300,000). S. cerevisiae SKY197-pL101 polyadenylation reporter, beta-gal luminescence; efflux-impaired pdr1/pdr3 knockout yeast; score 100 = 6 SD above DMSO;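 active means lowest replicate activity score at least 50, where 100 means six control SD above control mean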;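 further: yeast exposed to compound for 9 h at 30 °C; higher score means more reporter readthrough which indicates perturbed polyadenylation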
Active calls of the source: *; i = inactive; . = no result shown; ! = repeats disagree. A selection: hits, their analogues and other compounds. The true share with any hit is near 1.5%.

SMILES | HDAC3 inh | NALP1 inh | JMJD2C inh | NALP3 yeast inh | Efflux pump mplx | PolyA inhibitor
CN(c1ccc(OCC(=O)Nc2ccc3[nH]c(=O)[nH]c3c2)cc1)S(=O)(=O)c1ccc(Cl)cc1 | -12 | 42* | -3 | -6 | 0 | 10
CN1CCN(C(=S)Nc2ccc(Cl)c(Cl)c2)CC1 | -2 | 48* | -5 | -18 | 1 | 2
O=C1CSC(=Nc2cccc(Cl)c2Cl)N1 | 6 | 25 | 5 | 42 | 0 | 15
CN(CC(=O)Nc1ccccc1C(F)(F)F)C(=O)c1cccc(-n2cccc2)c1 | 2 | . | 3 | 16 | 0 | -7
COc1ccc(S(=O)(=O)n2nc(OC(=O)c3ccc(C)cc3)cc2N)cc1 | 61* | 2 | 7 | 1 | 0 | 3
O=S(=O)(c1cccs1)N1CCN(c2ccc(O)cc2)CC1 | . | 35* | 2 | 24 | 0 | -7
COc1ccc(-c2cn(Cc3ccc(C)cc3)nn2)cc1 | 3 | 13 | 2 | 40 | 0 | -14
CC(C)N1CCc2c(sc(NC(=O)c3ccc4ccccc4c3)c2C(N)=O)C1 | 10 | 16 | -8 | 10 | 0 | -5
CCOC(CNC(=O)C(=O)Nc1cc2c3c(c1)CCN3C(=O)CC2)OCC | -5 | 16 | -7 | 1 | 0 | -6
Cc1cccc(CSCCNC(=O)CSCc2ccc([N+](=O)[O-])cc2)c1 | 6 | 21 | -41 | 15 | 0 | 7
NC(=NC1CCCCC1)c1ccc([N+](=O)[O-])cc1 | -2 | 44* | -2 | -1 | 0 | 3
O=C(NNC(=O)C1CCN(S(=O)(=O)c2cccc(Cl)c2)CC1)C1CC1 | -1 | . | i | 2 | 0 | -10
O=C(NCCCl)NNc1c(Cl)cc(Cl)cc1Cl | 3 | 31* | 4 | 11 | 0 | 0
CC[C@@]12C(=O)N(c3ccc(C)cc3)C(=O)N1[C@H](c1ccc(Br)cc1)[C@@H]1C(=O)N(C(C)(C)C)C(=O)[C@@H]12 | 13 | -4 | 1 | 19 | 0 | -13
CCCN(CCC)Cc1cc2ccccc2c2c1COC2 | 1 | -6 | 4 | -9 | 0 | 2
CCOc1ccc(S(=O)(=O)N2CCC(C(=O)OC(C)C(=O)NC3CCCCC3C)CC2)cc1 (centres undefined) | 6 | . | 9 | -7 | 0 | .
NS(=O)(=O)c1ccc(NC(=S)NC(=O)c2ccco2)cc1 | 4 | 41*! | -6 | 11 | 0 | 5
CC(=O)CN1C(=O)NC2(CCCc3ccccc32)C1=O (centres undefined) | 5 | 9 | -8 | 7 | 0 | 19
CC1(C)C(C=C(Cl)Cl)C1C(=O)Nc1ccc([N+](=O)[O-])cc1 (centres undefined) | 3 | 57* | -1 | . | 0 | .
CC1CCc2nc(NC(=O)C3CCCO3)sc2C1 (centres undefined) | 8 | 33* | 1 | 11 | 0 | -17
CC(=O)c1c(C)[nH]c(C(=O)CSc2nnc(CN3CCCCCC3=O)n2-c2ccccn2)c1C | 7 | 42* | 0 | 12 | 0 | -2
Cc1ccc(OC(=S)Nc2ccc(F)cc2)cc1 | 11 | -2 | -3 | 6 | 0 | 3
NS(=O)(=O)c1ccc(CCNC(=O)c2cc(-c3ccccn3)nc3ccc(Br)cc23)cc1 | -2 | 41* | 6 | 20 | 0 | -5
C=CC(=O)NC(C)(C)Cc1ccccc1 | 4 | 7 | 7 | 8 | 0 | 12
COc1ccc(NC(=O)c2cccc(S(=O)(=O)N3CCCCCC3)c2)cc1 | -6 | 2 | -2 | 6 | 0 | -10
SMILES | HDAC3 inh | NALP1 inh | JMJD2C inh | NALP3 yeast inh | Efflux pump mplx | PolyA inhibitor
CN1CCN(C(=O)c2ccc3c(c2)NC(=O)C(N2CCOCC2)S3)CC1 (centres undefined) | -4 | -17 | 6 | 5 | 0 | 10
O=C(Nc1ccc(Cl)cc1)N1CCN(c2ccccc2)CC1 | 9 | -6 | 52* | 27 | 0 | 3
O=C(NN1C(=O)/C(=C/C=C/c2ccco2)SC1=S)c1ccccc1O | 2 | 4 | 2 | -3 | 2.0* | 19
CCc1ccccc1NC(=O)CNC(=O)CSC(=S)N1CCCC1 | -1 | . | -4 | 14 | 0 | .
O=C(c1ccc([N+](=O)[O-])cc1)N(Cc1ccc(Br)cc1)N1C(=O)CCCC1=O | -3 | 34* | 7 | 6 | 0 | -4
Nc1c(C(O)(C(F)(F)F)C(F)(F)F)cc(C(O)(C(F)(F)F)C(F)(F)F)c2ccccc12 | 33* | -69 | -30 | -56 | 0 | -38
O=C(CCN1CCc2ccccc2C(c2ccccc2)C1)c1ccc2c(c1)OCCO2 (centres undefined) | 7 | 70* | 6 | 23 | 0 | -18
O=C(O)CCCC[C@@H]1SC[C@@H]2NC(=O)N[C@@H]21 | 10 | . | 96* | 7 | 0 | -7
CCCCCCCCCCOC(=O)Cn1c(COc2ccccc2OC)[n+](C)c2ccccc21 | 12 | 37* | 11 | 25 | 0 | -5
CC(C)C(NC(=O)OCc1ccccc1)C(=O)NC(Cc1ccc(O)cc1)C(=O)O (centres undefined) | -5 | 18 | -14 | 6 | 0 | -5
CC(C)CCN(C(=S)NC(=O)C1CCCCC1)c1c(N)n(Cc2ccccc2)c(=O)[nH]c1=O | 3 | -1 | 4 | 14 | 0 | -28
O=C(COC(=O)c1ccccc1Br)NCCC1=CCCCC1 | 6 | 38* | -2 | 8 | 0 | -13
CC(C)NC(=O)N(C)C[C@H]1Oc2ccc(NC(=O)Cc3ccccc3)cc2C(=O)N([C@H](C)CO)C[C@@H]1C | -6 | . | 6 | 10 | 0 | .
O=C(O)c1cccc(N2C(=O)CSC2=S)c1 | 0 | 5 | -7 | 11 | 0 | -2
Cc1ccc(-c2cc(N)n(-c3ccc(F)cc3)n2)cc1 | 6 | 29* | 9 | 27 | 0 | -6
CCC12CN(S(=O)(=O)c3ccc(C)cc3)CC(CC)(CN(S(=O)(=O)c3ccc(C)cc3)C1)C2=O | 8 | 42* | -2 | 12 | 0 | -8
COc1ccc(CNc2nc(NC(C)=O)nn2-c2ccccc2)cc1 | -9 | . | 6 | 19 | 0 | 1
O=C(Nc1ccc(Cl)cc1)c1ccc(OCC2CCCO2)cc1 (centres undefined) | -1 | 35* | -1 | 29 | 0 | -5
O=C(O)C1CC=CCC1C(=O)N1CCN(c2nc(-c3ccccc3Cl)c3cc(Br)ccc3n2)CC1 (centres undefined) | 0 | 27* | -1 | 17 | 0 | .
CCN1C(=O)C(C(=O)Nc2ccc(OC)cc2)C2CC1(C)Oc1ccccc12 (centres undefined) | -3 | 40 | 54* | -2 | 0 | 12
Cn1c(C(=O)N2CCCC(C(=O)NCCN3CCOCC3)C2)cc2sccc21 (centres undefined) | -6 | 30* | 4 | 15 | 0 | -2
Cc1ccc(CNC(=O)c2nnn(-c3cccc(C)c3)c2N)cc1 | -14 | 2 | 7 | 35 | 0 | -10
Cn1c(C(=O)N2CCCC(C(=O)O)C2)cc2sccc21 (centres undefined) | 7 | 11 | -2 | 2 | 0 | -6

Screening data deposited in PubChem BioAssay by several laboratories.
